High-throughput results from PubChem BioAssay.
This is a sample that favours compounds with a hit; in the whole collection about 1.6% have one here.
LYPLA1 inh – blocks human lysophospholipase 1, a PME1 counter-screen; recombinant LYPLA1, FP-Rh probe fluorescence polarization; inhibition, % at 5.9 µM; actives 0.16% (n = 320,000); AID 2174;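 active means inhibition above the mean of all tested compounds plus 3 SD, set per campaign, cut at about 14% in these data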;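 further: inhibitors block serine hydrolase probe labeling of LYPLA1 so polarization falls; 0% = enzyme with DMSO and 100% = wells lacking LYPLA1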
PREPL inhibitor – human PREPL enzyme inhibition; Q4J6C6; recombinant PREPL, fluorescence polarization activity-based probe; inhibition, % at 5.96 µM; actives 0.68% (n = 320,000); AID 2751; in the data active means inhibition above about 43%;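 further: 0% = enzyme with DMSO and 100% = wells lacking enzyme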
MEX-5 binding – C. elegans MEX-5 TCR-2 RNA binding activity; Q9XUB2; MEX-5/FITC-TCR2 RNA binding, fluorescence polarization; hits give low values; activity score (negative = inhibition of binding), % at 10 µM; actives 0.38% (n = 300,000); AID 1832;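 active means inhibition past about -25% in most replicates, and total fluorescence under double the plate's negative control median, limit read from the data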;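 further: 0% = DMSO and -100% = 5 µM competing unlabeled TCR2 RNA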
Target sequence (Q9XUB2 whole entry, looked up): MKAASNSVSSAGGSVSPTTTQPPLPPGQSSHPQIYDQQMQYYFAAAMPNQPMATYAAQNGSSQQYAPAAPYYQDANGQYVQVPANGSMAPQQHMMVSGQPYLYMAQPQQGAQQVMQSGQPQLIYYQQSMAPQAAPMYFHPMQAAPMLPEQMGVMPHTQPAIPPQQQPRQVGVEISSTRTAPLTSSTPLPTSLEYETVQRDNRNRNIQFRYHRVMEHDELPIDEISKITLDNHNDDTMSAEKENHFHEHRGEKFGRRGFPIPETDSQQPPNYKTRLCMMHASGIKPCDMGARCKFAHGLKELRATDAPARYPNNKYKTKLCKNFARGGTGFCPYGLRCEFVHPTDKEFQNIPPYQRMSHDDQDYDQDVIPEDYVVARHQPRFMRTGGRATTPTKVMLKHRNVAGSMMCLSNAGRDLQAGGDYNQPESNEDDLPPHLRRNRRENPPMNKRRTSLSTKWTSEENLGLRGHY
LYPLA2 inh – blocks human lysophospholipase 2, a PME1 counter-screen; O95372; recombinant LYPLA2, FP-Rh probe fluorescence polarization; inhibition, % at 5.9 µM; actives 0.38% (n = 320,000); AID 2177;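 active means inhibition above the screen-wide mean plus 3 SD, limit set per campaign, cut at about 26% in these data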;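 further: 0% = LYPLA2 with DMSO and 100% = wells lacking LYPLA2 enzyme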
Target sequence (O95372 whole entry, looked up): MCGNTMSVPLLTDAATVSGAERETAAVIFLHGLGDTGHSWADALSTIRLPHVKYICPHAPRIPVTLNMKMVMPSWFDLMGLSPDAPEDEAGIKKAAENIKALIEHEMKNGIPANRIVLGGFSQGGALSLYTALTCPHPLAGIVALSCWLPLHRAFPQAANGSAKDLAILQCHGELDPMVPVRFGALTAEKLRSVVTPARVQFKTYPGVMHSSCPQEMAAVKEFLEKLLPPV
Fam108B counter – blocks mouse Fam108B hydrolase in RBBP9 counter-screen; actives 0.33% (n = 300,000); inhibition, % at 9.51 µM; recombinant Fam108B, FP-Rh probe fluorescence polarization;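 active means inhibition above the screen mean inhibition plus 3 SD, computed separately per campaign, cut at about 18% in these data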;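 further: inhibitors lower polarization as less probe binds the enzyme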
PME-1 inh – PME-1 (human) inhibition. recombinant PME-1, FP-Rh probe fluorescence polarization. inhibition, % at 5.9 µM. actives 0.53% (n = 320,000);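 active means inhibition above the campaign mean of all compounds plus 3 SD, cut at about 26% in these data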;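 further: competitive labeling of PME-1 active site by serine hydrolase directed probe; 0% = PME-1 with DMSO and 100% = wells lacking PME-1 enzyme; inhibitors block probe labeling so polarization falls and inhibition rises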
Numbers without * were called inactive; ? = inconclusive; . = not tested or not shown.

SMILES	LYPLA1 inh	PREPL inhibitor	MEX-5 binding	LYPLA2 inh	Fam108B counter	PME-1 inh
NC(=O)c1sc2nnc(-c3ccccc3)c(-c3ccccc3)c2c1N	0.8	7.7	-53.3*	0.6	-0.8	0.2
N=c1c(C(=O)NCC2CCCO2)cc2c(=O)n3ccccc3nc2n1Cc1ccccc1Cl (stereo not drawn)	-0.1	14.9	-45.6*	4.2	-0.7	-2.3
COc1ccc(/C=C/c2c(-c3ccc(OC)cc3)oc3cccnc23)cc1	-3.4	-4.1	1.8	-0.4	0.6	27.2*
CC(=O)c1ccccc1OCC(O)CN1CCN(CCN2C(=O)c3cccc4cccc(c34)C2=O)CC1 (stereo not drawn)	3.5	5.2	-0.2	39.1*	3.1	0.4
CC(=O)Nc1cc(OC(C)=O)c2nonc2c1OC(C)=O	80.6*	56.4*	.	94.8*	76.3*	63.3*
O=C(CSc1cccc(C(F)(F)F)c1)Nc1cc(S(=O)(=O)N2CCCC2)ccc1Cl	-7.4	0.3	0.2	-15.2	-5.5	48.6*
CC(=O)NC1=C(N(C)C2CCS(=O)(=O)C2)C(=O)c2ccccc2C1=O (stereo not drawn)	-0.2	0.0	-0.4	-1.7	1.6	2.6
CN1CCc2c(sc3c2C(=O)NC(c2cccc(OC(=O)c4cccs4)c2)N3)C1 (stereo not drawn)	-4.0	51.5*	-2.6	-5.7	-4.4	-8.3
CCOCCCNC(=O)CCC(=O)NNc1nc2ccccc2c2nc(C)nn12	-0.4	13.3	-39.0*	4.2	-3.1	0.6
O=C1N=C(c2ccccc2)S/C1=C\c1cccs1	-1.9	10.8	1.3	-0.7	3.7	5.3
Cc1ccc(C)c(S(=O)(=O)/N=C2\C=C(NS(=O)(=O)c3ccccc3)C(=O)c3ccccc32)c1	-13.0	-6.7	-0.1	-20.4	4.2	4.8
Cc1ccsc1CN(C)C(=O)c1cc(S(=O)(=O)N2CCOCC2)ccc1N1CCCC1	-0.2	12.8	.	4.2	.	10.7
CC/C(=N/Nc1cccc(C)c1)c1cnnc(SC)n1	-0.2	2.2	-33.3*	3.7	-2.6	5.1
Oc1[nH]c2ccccc2c1N=Nc1ccccc1	-2.3	11.5	-41.8*	-1.3	-0.9	14.7
Oc1ccccc1N=Nc1nc(-c2ccccc2)c(-c2ccccc2)[nH]1	-11.9	15.4	0.9	-3.0	17.2	35.4*
O=[N+]([O-])c1cc(S(=O)(=O)Nc2cccc(C(F)(F)F)c2)ccc1-n1nnc2ccccc21	-5.7	-0.8	-3.9	-10.3	-3.9	32.9*
COc1cccc(CCC(=O)Nc2cc3c(cc2C(=O)O)OCCCO3)c1OC	3.0	9.8	.	13.9	.	-1.6
Cc1cc(S(=O)(=O)NCCc2ccncc2)cc(C)c1F	-0.4	-0.6	.	-2.7	-0.7	5.5
CCOC(=O)C1CCc2sc(N)c(C#N)c21 (stereo not drawn)	2.6	12.9	-0.2	4.5	-2.2	-4.3
COc1cc(/C=C/c2ccc3cccc(O)c3n2)c(Br)cc1O	2.4	32.5	-0.9	5.2	-2.2	27.9*
COc1cc(/C=N/NC(=O)Cc2ccccc2)cc([N+](=O)[O-])c1O	-2.3	-1.1	1.2	-0.2	-0.1	5.0
CC(C(=O)Nc1ccc(S(=O)(=O)N2CCOCC2)cc1)N1C(=O)C2CC=CCC2C1=O (stereo not drawn)	1.0	9.9	0.4	-1.7	8.6	-4.7
CCOC1(OCC)N=C(N)C2(C#N)C(c3ccc(NC(C)=O)cc3)C12C#N (stereo not drawn)	-1.0	17.9	-27.3*	0.2	5.8	2.4
Cc1oc(-c2ccc(Cl)cc2)nc1CS(=O)CC(=O)NCCCN(C)C1CCCCC1 (stereo not drawn)	4.1	57.3*	-1.7	12.2	1.8	3.3
NC(=O)c1snnc1-c1ccccc1	1.5	5.3	-28.6*	3.9	3.0	-3.0
SMILES	LYPLA1 inh	PREPL inhibitor	MEX-5 binding	LYPLA2 inh	Fam108B counter	PME-1 inh
N=C1/C(=C\c2coc3ccccc3c2=O)C(=O)N=C2SC(c3ccncc3)=NN12	-3.3	-13.2	0.3	-1.9	8.8	-55.2
O=S(=O)(c1ccc(NC(=S)N/N=C/c2ccc(O)c(O)c2)cc1)N1CCOCC1	-18.1	33.2	-3.8	4.1	1.8	15.5
CCc1ccc(S(=O)(=O)N2CCN(c3ncccn3)CC2)cc1	-4.0	-63.1	1.8	-1.6	-0.3	11.8
O=C(NNc1nc2cc3c(cc2s1)OCCO3)c1ccc(F)cc1	-0.8	11.8	0.5	0.6	3.3	6.6
CC[C@@]12C(=O)N(c3cccc(Br)c3)C(=O)N1[C@H](c1ccc(OC)cc1)[C@@H]1C(=O)N(C(C)(C)C)C(=O)[C@@H]12	1.2	-5.8	0.6	2.4	2.0	-2.5
COc1cc(/C=N/NC(=O)[C@H](Cc2c[nH]c3ccccc23)NC(=O)OCC(C)C)cc([N+](=O)[O-])c1O	2.7	14.8	-2.2	-3.8	9.2	29.8*
CCOC(=O)N1CCC(NS(=O)(=O)c2ccccc2)CC1	-0.4	-7.1	-4.1	2.5	1.1	1.5
NS(=O)(=O)c1ccc(Nc2nc(-c3ccc(F)cc3)cs2)cc1	-3.9	13.2	-1.2	-4.8	3.0	7.0
Cc1occc1C(=O)N/N=C/C1=C(N2CCOCC2)C(=C\c2ccc(Cl)cc2Cl)/CC1	6.2	17.5	-54.0*	2.8	3.8	0.7
CC(=O)c1cccc(NC(=S)NC(=O)c2cccc(Cl)c2)c1	4.7	-0.9	0.7	18.9	-1.7	1.6
O=C(NNC(=O)c1ccccc1[N+](=O)[O-])c1ccccn1	5.6	-1.2	-29.1*	4.3	3.4	1.5
COc1ccc(-n2c(NC(=O)c3ccc(Br)o3)c(C#N)c3nc4ccccc4nc32)cc1	.	.	-3.5	.	.	.
C#CCOCCOCCOCCNc1nc(N2CCN(C(=O)[C@H]([C@@H](C)CC)n3cc([C@@H](N)CC(C)C)nn3)CC2)nc(N2CCN(C(=O)[C@H](Cc3cc4ccccc4[nH]3)n3cc([C@@H](N)CC(C)C)nn3)CC2)n1	.	.	-2.7	.	.	.
CCc1ccc(CN2CCC(N3CCC(C(=O)N4CCCC4)CC3)CC2)o1	-6.6	4.9	3.6	-7.0	2.2	-3.4
Cc1ccc(CSc2ccc(-c3cccs3)nn2)cc1	-0.5	0.3	0.9	-5.5	3.0	2.1
COCCCNC(=O)CCC(=O)NNc1nc2ccccc2c2nc(C)nn12	1.2	0.7	-50.1*	0.8	-1.6	-1.7
O=C(O)CCN1C(=O)/C(=C/c2ccc(-c3nc4ccccc4s3)o2)SC1=S	4.0	20.5	?	-3.5	10.8	14.6
CCc1ccc(-c2cc(C(=O)N/N=C/c3c[nH]c4ccccc34)[nH]n2)cc1	-19.2	37.7	-1.2	-23.1	1.7	39.6*
COc1cccc(/C=N/Nc2nc3ccccc3n3cnnc23)c1	-1.7	30.0	-1.9	-1.6	1.5	-13.6
COc1ccc(N2CCN(C(=S)Nc3ccccc3)CC2)cc1	0.7	4.7	-0.2	-2.6	-4.5	-0.6
O=C(NCCO)Nc1ccc2nsnc2c1	8.2	-0.8	0.5	5.0	-0.2	5.0
Cc1oc(-c2ccc(Cl)cc2)nc1CS(=O)CC(=O)NC1CCCCC1 (stereo not drawn)	4.0	6.0	-2.6	7.1	0.6	1.7
